Compound activity from PubChem BioAssay.
B2AR arrestin ag – qHTS assay of beta-arrestin-biased ligands of beta2-adrenergic receptor: NCGC Sytravon Library Screen. Beta-2 adrenergic receptor (Homo sapiens), P07550. HTLA Tango cells, beta-arrestin recruitment, luciferase luminescence, 18 h. Potency, µM (highest dose often 46.1 µM), most hits filed as activators. 44,000 tested, under 10 active;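 also: potency is read from the fitted curve at half-maximal effect; 0% = DMSO and full agonism = EC100 isoproterenol or metaproterenol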
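First, Tango cells carrying beta2-AR and beta-arrestin fusions received compound up to 46 microM. After 18 hr at 37 degrees C, luciferase substrate was added for 15 minutes, then luminescence gave %Activity for curve fitting.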
FH mod – Identification of activators of human fumarate hydratase by quantitative high-throughput screening; AID 1347055, 2019; Potency, µM (highest dose often 79.9 µM), without a hit: at the top dose activity change, negative = inhibition, actives largely listed as inhibitors; 54,000 tested, 0.22% active; Fumarate hydratase, mitochondrial (Homo sapiens), P07954; FH coupled MDH/diaphorase resazurin fluorescence, 15 min; also: potency is read from the fitted curve at half-maximal effect; % is scaled to controls: 0 for no effect and ±100 for the full control effect; the screen sought activators but most active calls are inhibition curves; nearly all actives have a fitted effect of over 45% in size
GPR32 ag – qHTS for Agonists of Human Resolvin D1 Receptor DRV1 | Probable G-protein coupled receptor 32 (Homo sapiens), O75388 | CHO-K1 GPR32 beta-arrestin PathHunter luminescence, 90 min; zero percent set by DMSO-only wells | activation, % at 76.9 µM | 48,000 tested, 2.5% active | AID 1346428, 2018;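 active = activation of at least 60% and not above a set upper limit, about 1 call in 100 departs from these limits; inconclusive = activation of 40% to 60%, or above that upper limit; inactive = activation under 40%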; also: 0% is about no effect
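PathHunter beta-arrestin recruitment in CHO-K1 cells stably expressing ProLink-tagged GPR32. Cells were exposed to compound for 90 min at 37 C, then chemiluminescence was read after 1 h detection at ambient temperature; DMSO served as basal control.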
GALK inh – qHTS Assay for Inhibitors of Human Galactokinase (GALK): NCGC Sytravon Library Screen. P51570. recombinant GALK, Kinase-Glo ATP luminescence, 1 h. Potency, µM (highest dose often 57.5 µM), without a hit: at the highest dose activity, negative = inhibition, hits mostly inhibitors. 44,000 tested, under 10 active. AID 1347072, 2019;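 also: plate controls were full GALK reaction for no effect and reaction lacking GALK for full effect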
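Compounds were pinned into ATP buffer, then GALK-galactose mix was added (final 5 nM enzyme, 35 uM ATP, 100 uM galactose, pH 8.0). After 1 h at room temperature, Kinase-Glo Plus was added and luminescence read.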
GALC G270D up – A Novel Cell-Based Assay to Identify Small Molecules for B -Galactocerebrosidase. AID 1159614, 2016. Potency, µM (highest dose often 57.5 µM), most hits filed as activators. P54803. 45,000 tested, 0.1% active. 145M-Twi-hGALC-G270D cells (Twitcher mouse brain line with human GALC G270D), HMU-beta-Gal fluorescence, 48 h; also: potency is read from the fitted curve at half-maximal effect; 0% is about no effect; nearly all actives have a fitted effect of over 65% in size
Target sequence (P54803 whole entry G286D): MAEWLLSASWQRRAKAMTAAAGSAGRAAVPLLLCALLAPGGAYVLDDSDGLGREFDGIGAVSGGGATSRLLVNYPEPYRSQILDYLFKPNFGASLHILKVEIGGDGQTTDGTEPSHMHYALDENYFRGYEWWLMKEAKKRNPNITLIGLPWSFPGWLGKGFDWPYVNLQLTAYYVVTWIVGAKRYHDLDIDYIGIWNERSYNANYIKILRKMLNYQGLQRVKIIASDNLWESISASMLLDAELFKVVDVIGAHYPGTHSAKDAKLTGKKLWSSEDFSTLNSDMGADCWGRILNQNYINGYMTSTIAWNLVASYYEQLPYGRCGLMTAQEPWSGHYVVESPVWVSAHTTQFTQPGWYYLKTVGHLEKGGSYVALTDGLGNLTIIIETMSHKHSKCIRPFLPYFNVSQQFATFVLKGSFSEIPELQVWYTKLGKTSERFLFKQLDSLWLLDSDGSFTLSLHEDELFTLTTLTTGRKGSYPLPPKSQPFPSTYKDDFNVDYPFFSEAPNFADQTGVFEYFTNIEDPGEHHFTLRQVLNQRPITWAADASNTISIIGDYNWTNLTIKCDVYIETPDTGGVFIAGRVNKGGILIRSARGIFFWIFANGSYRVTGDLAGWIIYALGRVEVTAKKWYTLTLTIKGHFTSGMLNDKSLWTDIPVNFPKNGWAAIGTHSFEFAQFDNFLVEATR
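Mutant human GALC (G270D), stably expressed in a Twitcher mouse brain cell line lacking endogenous GALC, is measured in live-treated cells via 6-hexadecanoylamino-4-methylumbelliferyl-β-galactoside hydrolysis (0.1 mM final, pH 5.2) with fluorescent detection.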
TSG101-PTAP inh – qHTS Validation Assay for Inhibitors of HIV-1 Budding by Blocking the Interaction of PTAP/TSG101: Sytravon Library Screen; AID 1347069, 2019; Potency, µM (doses to about 115 µM), most hits filed as inhibitors; Fluorescence polarization, FITC-PTAP peptide/Tsg101, 20 min; Tumor susceptibility gene 101 protein (Homo sapiens), Q99816; 44,000 tested, under 10 active; also: potency is read from the fitted curve at half-maximal effect; 0% is about no effect
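Compounds pinned into 10 uM Tsg101 binding domain, then 50 nM FITC-PTAP peptide added in pH 7.5 HEPES buffer; FP read after 20 min, room temperature. Total S+P intensity flags fluorescent compounds; active cut-off <25 µM, efficacy <60%.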
The depositor's hits bear a star; i = inactive; ? = inconclusive; nt = no result given; [ ] = remark or other dose. Shown are actives, neighbours in structure and some others; about 2.6% of the full set was active somewhere. Unless noted, calls follow the shape of the dose curve; as a rule, active = well fitted curve in the direction sought with a large enough effect; inconclusive = small, poorly fitted or top-dose-only effect, or another doubt; inactive = no such curve, though single readings can be large; an effect the other way counts as inactive or inconclusive.

SMILES	B2AR arrestin ag	FH mod	GPR32 ag	GALK inh	GALC G270D up	TSG101-PTAP inh
CNc1ncnc2c1ncn2[C@@H]1O[C@H](CO)C(O)[C@H]1O (some centres undefined)	nt	-2%[53.3 µM]	nt	nt	nt	nt
CCCN(CCC)CCNC(=O)Cn1cc2c(n1)-c1c(oc(C(=O)N3CCCC3)c1C)CC2	22µM*	-2%	-14	1%	i	i
C#CC(C)(CC)NC(=O)Cn1nnc(-c2ccc(OCc3ccccc3F)cc2)n1 (centres undefined)	i	4%	91*	-3%	i	i
N=c1n(CCO)c2ccccc2n1CCOc1ccc(F)cc1	i	nt	12	0%	nt	i
CCOc1ccc(NS(=O)(=O)c2ccc3[nH]c4c(c3c2)CCCC4)cc1	i	?	49	5%	i	i
CC(C)CC(=O)OCc1cc(=O)n2nc(C3CCCCC3)sc2n1	i	4%	71*	-1%	i	i
Oc1c(C(c2ccc(Cl)cc2Cl)N2CCN(Cc3ccccc3)CC2)sc2nc(-c3ccco3)nn12 (centres undefined)	i	?	-8	-4%	i	i
CCOc1cccc2c1OC(c1ccc(F)cc1)C([N+](=O)[O-])=C2 (centres undefined)	nt	-3%	nt	nt	nt	nt
Cc1ccc(CNC(=O)c2ccc(-c3nc(CS(=O)c4ccccc4)c(C)o3)cc2)cc1 (centres undefined)	i	-14%	13	2%	i	i
CCCCCOc1ccc(-c2ccc(-c3ccc(C(=O)N[C@H]4C[C@@H](O)[C@@H](O)NC(=O)[C@@H]5[C@@H](O)[C@@H](C)CN5C(=O)[C@H]([C@@H](C)O)NC(=O)[C@H]([C@H](O)[C@@H](O)c5ccc(O)cc5)NC(=O)[C@@H]5C[C@@H](O)CN5C(=O)[C@H]([C@@H](C)O)NC4=O)cc3)cc2)cc1	nt	-18%[53.3 µM]	nt	nt	nt	nt
COC(=O)C1=C(C)NC(COC(N)=O)=C(C(=O)OC(C)C)C1c1cccc(Cl)c1Cl (centres undefined)	nt	?	86*	nt	i	nt
CCn1c(SCC(=O)Nc2ccc(C)cc2Br)nnc1-c1nonc1NC(C)=O	i	5%	-10	-4%	i	i
CCC1CCc2nc3sc(C(=O)Nc4ccc(C)cc4C)c(N)c3cc2C1 (centres undefined)	i	-2%	69*	1%	i	i
Cc1oc(-c2ccccc2)nc1CCC(=O)c1ccc(CC2SC(=O)NC2=O)cc1 (centres undefined)	nt	-24%[53.3 µM]	74*	nt	i	nt
COc1ccc(N2CCN(CC(O)COc3ccc(C(C)C)c(C)c3)CC2)cc1 (centres undefined)	i	-12%	104*	-10%	i	i
Cc1nc(-c2ccc(S(=O)(=O)Nc3cc(Cl)ccc3C)cc2)co1	i	-14%	82*	-9%	i	i
CN(C)CCOc1ccc(-c2nc(-c3ccc4c(c3)CC/C4=N/O)c(-c3ccncc3)[nH]2)cc1	nt	2%	nt	nt	nt	nt
Cc1cc2ccccc2n1CCNC(=O)c1cccc(Cl)c1	i	-17%	116*	1%	i	i
O=C1CCC=CC1(O)C(=O)OCc1ccccc1O[C@@H]1O[C@H](CO)[C@@H](O)[C@H](O)[C@H]1O (some centres undefined)	nt	5%[53.3 µM]	nt	nt	nt	nt
CC(C)C1=CCC(C)(O)C(OC2OC(CO)C(O)C(O)C2O)C1 (centres undefined)	nt	-8%[53.3 µM]	nt	nt	nt	nt
COc1cc(OC)c(C2Nc3ccccc3-c3nnc(SCc4ccccc4)nc3O2)cc1OC (centres undefined)	i	-26%	64*	?	i	i
Cc1ccc(Cl)cc1-n1ncc2c(NC3CCCCC3)ncnc21	i	-18%	68*	-6%	i	i
COCCCNC(=O)Cn1c(=O)n(-c2ccc(Cl)cc2)c(=O)c2c3c(sc21)CCCCC3	i	1%	60*	4%	i	i
CC(C)c1ccccc1NC(=O)CSc1nnc(COc2ccccc2)o1	i	-30%	12	4%	i	i
O=S(=O)(Nc1cccc(C(F)(F)F)c1)c1ccc(NS(=O)(=O)c2ccc3c(c2)OCCO3)cc1	i	?	?	-2%	i	i
O=C(Nc1c(Cl)cccc1Cl)c1cc(-c2cccc(O)c2)on1	i	nt	105*	-2%	nt	i
CC(C)C(=O)OC[C@H]1O[C@@H](n2ccc(N)nc2=O)[C@](C)(F)[C@@H]1OC(=O)C(C)C	nt	3%	nt	nt	nt	nt
CN(C)C(=O)COC(=O)c1cc(-c2ccc(C3CCNCC3)cc2)c2ccc(-c3ccc(C(F)(F)F)cc3)cc2c1	nt	1%	nt	nt	nt	nt
